{"source": "ChEMBL document CHEMBL3988442", "about": "“University of Dundee, Small-Polar-MMV Screening Library” (2021)", "note": "Among all 38,000 compounds or so, about 1,200 (3.2%) showed an effect of 50% or more. The median lay at about -58%. For the sample, strong results were picked, then their nearest neighbours and some compounds at random.", "data": [{"test_system": "Plasmodium falciparum", "test": "Calibr Malaria Delayed Death Assay SOP", "type": "functional, organism-based", "design": "scale not given: in the data most compounds retested in dose-response had high values", "details": "concentration 4.99e-06 (unit not given; other assays of the set use mol/L)", "units": {"Percent Effect": "%"}, "values": [{"smiles": "COC[C@@]12CCO[C@@H]1CCN(C(=O)CCc1ccccc1Cl)C2", "Percent Effect": -39.1}, {"smiles": "Cc1cccc(CN2CC3(CCN(C(=O)C4CC4)CC3)OCC2=O)n1", "Percent Effect": -86.74}, {"smiles": "COC(=O)c1ccc(N2CCN(CC(=O)NC(N)=O)C(C)C2)cc1", "note": "(stereo not given)", "Percent Effect": -25.15}, {"smiles": "Cn1cc(CN2CCOC3(CCCN(c4cccc(F)c4)C3)C2)cn1.O=C(O)C(F)(F)F.O=C(O)C(F)(F)F", "note": "(stereo not given)", "Percent Effect": -10.6}, {"smiles": "CSc1ccc(CN(CCO)C(=O)CCc2ccc(O)cc2)cc1", "Percent Effect": -83.46}, {"smiles": "CCOCc1nc2c(c(NC(CC)c3cccnc3)n1)CCNCC2", "note": "(stereo not given)", "Percent Effect": -63.2}, {"smiles": "COC(C)(CNS(=O)(=O)c1cn(C)cn1)c1ccccc1F", "note": "(stereo not given)", "Percent Effect": -43.86}, {"smiles": "CC(C)N(CCNC(=O)c1ccc(S(=O)(=O)NC2CC2)cc1)C(C)C", "Percent Effect": 3.108}, {"smiles": "CN1CCN(C(=O)c2cc3occc3n2Cc2ccccc2F)CC1", "Percent Effect": -0.5316}, {"smiles": "CN(C)[C@@H]1CCN(C(=O)c2ccccn2)[C@H]1Cc1ccncc1", "Percent Effect": -71}, {"smiles": "CC(=O)N(Cc1noc(C2CC2)n1)C1CCN(Cc2cc(C)on2)C1", "note": "(stereo not given)", "Percent Effect": -9.487}, {"smiles": "CN(CC1(CO)CCCC1)C(=O)c1cc(COc2ccccc2F)[nH]n1", "Percent Effect": -12.3}, {"smiles": "Cc1nc2c(c(NC3CC3)n1)CCN(C(=O)CCc1cccnc1)CC2", "Percent Effect": -33.43}, {"smiles": "CC(C)n1cnnc1CN(C)C(=O)C1CCCN(C2CCN(C)CC2)C1", "note": "(stereo not given)", "Percent Effect": -93.39}, {"smiles": "CC(C)CNC(=O)N1C[C@H]2C[C@H](C(=O)NCc3ccccc3)[C@@H](C1)O2", "Percent Effect": -25.06}, {"smiles": "Cc1csc(CNCC(C)c2nc3ccccc3o2)n1", "note": "(stereo not given)", "Percent Effect": -35.1}, {"smiles": "Cc1noc(C)c1CN1CCCC1C(=O)OCc1ccccc1", "note": "(stereo not given)", "Percent Effect": -68.08}, {"smiles": "CCOc1ccc2[nH]c(=O)c(CN3CCCCC3C)cc2c1", "note": "(stereo not given)", "Percent Effect": -50.88}, {"smiles": "Cc1nn(C)c2nc(N3CCCC3c3nccs3)sc12", "note": "(stereo not given)", "Percent Effect": -63.74}, {"smiles": "CC(O)CN1CCC(CN(C)CCC(=O)NC2CCCC2)CC1", "note": "(stereo not given)", "Percent Effect": -87.19}, {"smiles": "Cc1ncccc1CNCC1CCN(CC(O)c2ccccc2)CC1", "note": "(stereo not given)", "Percent Effect": 29.35}, {"smiles": "CN(Cc1ccccc1)c1ncccc1CNC1CCSCC1", "Percent Effect": 25.77}, {"smiles": "CCn1ccc(-c2cc(C(=O)O)n3ncc(Cl)c3n2)n1", "Percent Effect": -63.4}, {"smiles": "CCS(=O)(=O)N1CCc2c(CN3CCOCC3)cncc2C1.Cl.Cl", "Percent Effect": -14.39}, {"smiles": "CCC[C@@H]1CN(C(=O)c2ccccc2-c2ncc[nH]2)C[C@H]1N(C)C", "Percent Effect": -89.87}, {"smiles": "O=C(c1ccco1)N1C[C@H]2CN(Cc3cccc(F)c3)C(=O)[C@H]2C1", "Percent Effect": -97.73}, {"smiles": "O=C(O)C(F)(F)F.O=C(c1ccccn1)N1CCC2(CC1)COC(COCC1CCCC1)C2", "note": "(stereo not given)", "Percent Effect": -17.9}, {"smiles": "O=C1[C@H]2CC[C@H](CN(c3ncnc4ccsc34)C2)N1CC1CC1", "Percent Effect": -91.86}, {"smiles": "CN(C)c1ncccc1CNCc1ccc(N2CCOCC2)cc1", "Percent Effect": -64.22}, {"smiles": "CSc1ccc(C(=O)N2CC(=O)N(CC3CC3)CC(O)C2)cc1", "note": "(stereo not given)", "Percent Effect": -80.98}]}]}
